Test results published in the supplement of paper PMC11732987, “Enantioselective OTUD7B fragment discovery through chemoproteomics screening and high-throughput optimisation” (Communications Chemistry, 2025).

What was measured:
Assay in all cases: log2 ratio of Biotin-Ahx-Ub-VS probe labelling (fragment/DMSO); higher = less target engagement (more negative = stronger competition), active = hit call of the paper (q ≤ 0.05, log2 ratio ≤ -1)
Conditions in all cases: compound concentration: 200 uM; treatment time: 3 h
USP19 = target: T1, USP19 (UniProt O94966)
T1 sequence (whole entry): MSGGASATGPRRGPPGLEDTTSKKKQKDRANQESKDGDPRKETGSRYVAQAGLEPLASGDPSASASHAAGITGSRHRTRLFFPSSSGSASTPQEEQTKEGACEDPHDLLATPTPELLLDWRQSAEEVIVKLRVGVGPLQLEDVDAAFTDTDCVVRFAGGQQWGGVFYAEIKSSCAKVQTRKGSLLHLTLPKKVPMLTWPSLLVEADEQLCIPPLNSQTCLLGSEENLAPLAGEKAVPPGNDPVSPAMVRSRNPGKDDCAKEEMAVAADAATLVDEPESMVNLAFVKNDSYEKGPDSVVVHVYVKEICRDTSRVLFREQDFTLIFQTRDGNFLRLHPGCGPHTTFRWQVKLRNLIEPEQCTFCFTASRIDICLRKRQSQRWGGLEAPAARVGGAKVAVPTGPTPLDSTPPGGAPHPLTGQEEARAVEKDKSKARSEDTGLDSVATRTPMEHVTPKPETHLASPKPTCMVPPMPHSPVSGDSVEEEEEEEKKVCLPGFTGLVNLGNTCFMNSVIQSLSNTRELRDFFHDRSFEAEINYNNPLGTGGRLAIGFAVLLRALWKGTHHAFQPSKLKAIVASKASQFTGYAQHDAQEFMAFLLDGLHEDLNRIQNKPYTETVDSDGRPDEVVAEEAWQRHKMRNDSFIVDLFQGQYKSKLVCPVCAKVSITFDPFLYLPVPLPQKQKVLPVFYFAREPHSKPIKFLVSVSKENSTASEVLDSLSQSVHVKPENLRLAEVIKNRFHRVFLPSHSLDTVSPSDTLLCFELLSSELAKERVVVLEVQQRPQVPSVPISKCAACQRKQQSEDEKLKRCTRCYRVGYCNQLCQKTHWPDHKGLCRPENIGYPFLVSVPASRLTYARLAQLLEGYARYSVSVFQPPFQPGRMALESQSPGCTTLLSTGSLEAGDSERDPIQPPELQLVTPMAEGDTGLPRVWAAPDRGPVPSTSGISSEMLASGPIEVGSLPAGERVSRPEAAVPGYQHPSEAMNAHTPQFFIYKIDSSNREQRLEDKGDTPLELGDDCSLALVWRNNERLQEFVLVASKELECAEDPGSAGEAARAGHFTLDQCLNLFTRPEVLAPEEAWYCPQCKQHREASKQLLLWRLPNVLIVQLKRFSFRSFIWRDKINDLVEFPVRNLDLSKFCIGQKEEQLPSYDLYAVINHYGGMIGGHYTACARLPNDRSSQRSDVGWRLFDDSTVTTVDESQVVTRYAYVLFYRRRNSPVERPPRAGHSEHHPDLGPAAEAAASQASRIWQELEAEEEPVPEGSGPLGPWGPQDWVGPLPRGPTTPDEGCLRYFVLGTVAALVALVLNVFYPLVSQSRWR
Procedure, shortened: (§1)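 Global-median-normalised Spectronaut label-free quantities were compared by unpaired t-test, and values are average log2 ratios of fragment over vehicle. Only proteins with ≥2 unique peptides were used. HEK293T lysate (495 µg per sample) was treated in triplicate with fragment at 200 µM or vehicle for 3 h and then with Biotin-Ahx-Ub-VS at 0.5 µM final for 1 h. Labelled DUBs were then NeutrAvidin-enriched, digested with LysC and trypsin, and run by diaPASEF LC-MS/MS.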

USP22 = target: T2, USP22 (UniProt Q9UPT9)
T2 sequence (whole entry): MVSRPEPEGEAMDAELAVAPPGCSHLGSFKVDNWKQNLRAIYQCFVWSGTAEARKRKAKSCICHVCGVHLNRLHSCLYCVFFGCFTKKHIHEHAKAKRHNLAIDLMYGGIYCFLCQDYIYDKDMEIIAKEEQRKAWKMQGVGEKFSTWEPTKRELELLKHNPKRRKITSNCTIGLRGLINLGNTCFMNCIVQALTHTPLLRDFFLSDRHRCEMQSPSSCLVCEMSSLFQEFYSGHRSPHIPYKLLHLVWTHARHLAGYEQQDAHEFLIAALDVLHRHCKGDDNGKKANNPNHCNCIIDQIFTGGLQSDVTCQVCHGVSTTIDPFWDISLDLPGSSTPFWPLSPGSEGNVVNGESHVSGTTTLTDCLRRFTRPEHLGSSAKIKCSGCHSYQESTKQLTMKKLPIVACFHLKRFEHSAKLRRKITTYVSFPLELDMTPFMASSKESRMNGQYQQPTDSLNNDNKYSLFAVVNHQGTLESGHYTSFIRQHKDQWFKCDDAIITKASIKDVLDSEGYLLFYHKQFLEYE
Procedure, shortened: as §1

USP24 = USP24 (UniProt Q9UPU5)
Procedure, shortened: as §1

USP25 = target: T3, USP25 (UniProt Q9UHP3)
T3 sequence (whole entry): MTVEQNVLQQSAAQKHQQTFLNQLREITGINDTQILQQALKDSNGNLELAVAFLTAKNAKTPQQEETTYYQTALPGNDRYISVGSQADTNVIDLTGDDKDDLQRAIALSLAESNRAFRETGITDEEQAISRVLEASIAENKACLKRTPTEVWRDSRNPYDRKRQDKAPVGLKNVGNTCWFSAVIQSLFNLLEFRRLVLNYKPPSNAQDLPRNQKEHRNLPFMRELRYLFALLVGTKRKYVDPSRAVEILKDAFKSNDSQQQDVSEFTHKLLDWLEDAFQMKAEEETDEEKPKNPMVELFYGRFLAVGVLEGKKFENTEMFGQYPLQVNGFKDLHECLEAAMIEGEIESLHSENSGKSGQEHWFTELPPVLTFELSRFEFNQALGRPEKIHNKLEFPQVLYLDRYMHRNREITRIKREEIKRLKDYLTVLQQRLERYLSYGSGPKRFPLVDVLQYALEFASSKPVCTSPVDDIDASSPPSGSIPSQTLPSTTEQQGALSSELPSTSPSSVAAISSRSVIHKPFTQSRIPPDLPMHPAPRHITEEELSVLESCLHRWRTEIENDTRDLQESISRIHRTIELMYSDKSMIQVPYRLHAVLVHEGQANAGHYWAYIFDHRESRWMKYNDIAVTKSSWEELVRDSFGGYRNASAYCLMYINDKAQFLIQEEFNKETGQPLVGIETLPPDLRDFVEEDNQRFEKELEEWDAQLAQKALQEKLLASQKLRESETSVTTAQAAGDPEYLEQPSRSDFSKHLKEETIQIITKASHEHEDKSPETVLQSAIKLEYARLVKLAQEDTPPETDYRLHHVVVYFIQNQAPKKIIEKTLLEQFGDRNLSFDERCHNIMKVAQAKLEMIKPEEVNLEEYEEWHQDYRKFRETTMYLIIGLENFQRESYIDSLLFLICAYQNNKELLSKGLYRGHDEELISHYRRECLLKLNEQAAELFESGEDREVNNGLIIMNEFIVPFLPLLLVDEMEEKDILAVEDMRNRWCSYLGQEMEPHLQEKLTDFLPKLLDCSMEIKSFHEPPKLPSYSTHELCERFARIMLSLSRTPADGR
Procedure, shortened: as §1

USP28 = target: T4, USP28 (UniProt Q96RU2)
T4 sequence (whole entry): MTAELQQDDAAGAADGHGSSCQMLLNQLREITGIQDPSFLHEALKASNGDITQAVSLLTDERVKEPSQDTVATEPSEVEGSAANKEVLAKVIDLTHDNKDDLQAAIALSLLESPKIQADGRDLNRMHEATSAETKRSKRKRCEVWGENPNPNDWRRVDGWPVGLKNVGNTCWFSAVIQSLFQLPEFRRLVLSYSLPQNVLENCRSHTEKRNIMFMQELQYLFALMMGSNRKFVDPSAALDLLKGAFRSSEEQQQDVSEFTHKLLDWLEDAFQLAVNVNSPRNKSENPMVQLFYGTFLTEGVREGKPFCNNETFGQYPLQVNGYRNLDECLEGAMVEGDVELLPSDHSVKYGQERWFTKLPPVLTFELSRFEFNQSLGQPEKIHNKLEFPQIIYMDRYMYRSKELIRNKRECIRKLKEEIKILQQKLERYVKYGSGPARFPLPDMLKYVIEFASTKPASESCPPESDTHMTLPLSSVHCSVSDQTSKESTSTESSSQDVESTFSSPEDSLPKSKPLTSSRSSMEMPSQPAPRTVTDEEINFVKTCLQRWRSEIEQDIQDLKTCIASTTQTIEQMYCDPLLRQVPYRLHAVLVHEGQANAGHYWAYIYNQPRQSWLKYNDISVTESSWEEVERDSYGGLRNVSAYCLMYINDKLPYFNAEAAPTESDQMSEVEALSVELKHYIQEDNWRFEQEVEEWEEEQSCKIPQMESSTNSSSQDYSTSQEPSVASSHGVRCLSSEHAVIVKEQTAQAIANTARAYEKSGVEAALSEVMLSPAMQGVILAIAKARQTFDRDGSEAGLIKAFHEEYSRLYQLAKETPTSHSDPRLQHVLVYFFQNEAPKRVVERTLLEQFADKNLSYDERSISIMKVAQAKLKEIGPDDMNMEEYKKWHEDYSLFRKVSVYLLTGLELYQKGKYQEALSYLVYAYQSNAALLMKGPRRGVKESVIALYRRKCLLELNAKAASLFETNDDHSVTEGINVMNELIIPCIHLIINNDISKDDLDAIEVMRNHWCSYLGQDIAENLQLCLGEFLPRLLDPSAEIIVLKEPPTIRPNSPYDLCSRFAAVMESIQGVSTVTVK
Procedure, shortened: as §1

Measured: log2 ratio of Biotin-Ahx-Ub-VS probe labelling

USP24, sequence (Q9UPU5 whole entry): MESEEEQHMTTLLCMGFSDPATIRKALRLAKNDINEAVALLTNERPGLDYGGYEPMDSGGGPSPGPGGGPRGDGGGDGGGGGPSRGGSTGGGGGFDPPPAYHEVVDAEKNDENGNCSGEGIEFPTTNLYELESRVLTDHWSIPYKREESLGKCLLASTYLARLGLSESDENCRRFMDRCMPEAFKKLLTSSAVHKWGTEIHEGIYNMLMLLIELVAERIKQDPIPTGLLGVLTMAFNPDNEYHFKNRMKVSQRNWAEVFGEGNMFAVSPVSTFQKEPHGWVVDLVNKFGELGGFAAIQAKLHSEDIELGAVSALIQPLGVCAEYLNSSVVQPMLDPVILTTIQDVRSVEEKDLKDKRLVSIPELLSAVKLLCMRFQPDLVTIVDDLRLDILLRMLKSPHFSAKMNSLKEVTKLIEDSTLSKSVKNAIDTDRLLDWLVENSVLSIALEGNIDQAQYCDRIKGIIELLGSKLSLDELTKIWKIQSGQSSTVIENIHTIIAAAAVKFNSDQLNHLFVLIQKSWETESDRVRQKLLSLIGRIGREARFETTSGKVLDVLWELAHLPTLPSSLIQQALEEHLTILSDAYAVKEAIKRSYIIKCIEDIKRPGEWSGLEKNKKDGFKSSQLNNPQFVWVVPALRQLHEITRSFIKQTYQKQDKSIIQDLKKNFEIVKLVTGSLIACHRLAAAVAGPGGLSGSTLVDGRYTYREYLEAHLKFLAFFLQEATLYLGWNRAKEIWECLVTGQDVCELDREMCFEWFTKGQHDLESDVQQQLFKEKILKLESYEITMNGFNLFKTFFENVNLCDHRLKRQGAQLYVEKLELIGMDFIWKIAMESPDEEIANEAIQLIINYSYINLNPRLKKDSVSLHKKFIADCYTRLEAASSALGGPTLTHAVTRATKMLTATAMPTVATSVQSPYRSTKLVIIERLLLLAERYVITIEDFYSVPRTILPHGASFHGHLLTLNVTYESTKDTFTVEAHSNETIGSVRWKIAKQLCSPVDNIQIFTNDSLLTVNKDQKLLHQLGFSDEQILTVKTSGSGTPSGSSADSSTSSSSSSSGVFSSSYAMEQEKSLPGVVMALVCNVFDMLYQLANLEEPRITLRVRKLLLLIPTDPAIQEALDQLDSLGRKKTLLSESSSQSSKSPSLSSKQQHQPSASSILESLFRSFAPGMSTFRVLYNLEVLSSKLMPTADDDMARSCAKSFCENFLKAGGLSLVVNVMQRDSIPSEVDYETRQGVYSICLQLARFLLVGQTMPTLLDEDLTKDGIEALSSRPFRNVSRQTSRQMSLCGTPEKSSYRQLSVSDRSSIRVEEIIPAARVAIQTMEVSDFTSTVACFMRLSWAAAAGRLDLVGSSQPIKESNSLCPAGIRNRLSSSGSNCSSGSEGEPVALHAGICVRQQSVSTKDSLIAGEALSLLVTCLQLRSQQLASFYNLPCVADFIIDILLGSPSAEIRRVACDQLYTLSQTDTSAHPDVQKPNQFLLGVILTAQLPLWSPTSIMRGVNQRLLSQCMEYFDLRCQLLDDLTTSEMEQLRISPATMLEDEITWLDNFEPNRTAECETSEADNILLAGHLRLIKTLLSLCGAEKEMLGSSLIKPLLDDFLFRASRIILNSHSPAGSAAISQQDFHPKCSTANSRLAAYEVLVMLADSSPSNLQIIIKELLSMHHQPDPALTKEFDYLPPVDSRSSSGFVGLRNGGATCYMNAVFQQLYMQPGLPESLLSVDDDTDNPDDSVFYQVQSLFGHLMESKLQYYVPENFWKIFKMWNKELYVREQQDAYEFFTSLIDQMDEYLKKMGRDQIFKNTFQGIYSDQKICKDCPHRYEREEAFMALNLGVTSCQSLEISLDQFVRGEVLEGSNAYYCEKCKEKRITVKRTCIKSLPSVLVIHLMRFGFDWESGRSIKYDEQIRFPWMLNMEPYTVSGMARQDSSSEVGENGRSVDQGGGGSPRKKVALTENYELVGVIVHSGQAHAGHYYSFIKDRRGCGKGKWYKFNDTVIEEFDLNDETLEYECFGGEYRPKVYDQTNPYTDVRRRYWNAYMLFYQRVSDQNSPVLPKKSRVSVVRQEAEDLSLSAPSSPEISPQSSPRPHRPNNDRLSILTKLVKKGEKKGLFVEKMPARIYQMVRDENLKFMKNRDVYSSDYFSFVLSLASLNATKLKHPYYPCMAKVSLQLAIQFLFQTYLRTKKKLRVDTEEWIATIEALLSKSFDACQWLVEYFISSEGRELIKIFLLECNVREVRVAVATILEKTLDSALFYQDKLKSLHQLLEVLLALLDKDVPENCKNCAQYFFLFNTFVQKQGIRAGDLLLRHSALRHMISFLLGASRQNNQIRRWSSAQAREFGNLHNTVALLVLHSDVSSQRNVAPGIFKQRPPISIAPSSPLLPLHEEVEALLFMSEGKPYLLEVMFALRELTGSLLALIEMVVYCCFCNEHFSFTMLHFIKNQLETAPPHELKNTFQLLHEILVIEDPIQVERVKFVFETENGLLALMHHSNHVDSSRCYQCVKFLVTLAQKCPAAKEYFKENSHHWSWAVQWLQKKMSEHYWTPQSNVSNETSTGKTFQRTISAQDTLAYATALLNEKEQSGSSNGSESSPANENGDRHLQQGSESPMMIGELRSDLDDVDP

O=C(CCl)Nc1cc(Cl)ccc1C(=O)O
inactive: USP19 -0.0222 | USP22 0.0608 | USP24 -0.0569 | USP25 0.269 | USP28 -0.0169
